Assay outcomes deposited in PubChem by several laboratories.
NALP1 yeast inh: inhibitors of NALP1 inflammasome in yeast; inhibition, % at 10 µM; S. cerevisiae NALP1/ASC/caspase-1 growth, X-gal OD620, 72 h; 280,000 compounds, 0.61% hits; AID 2071; in the data active = inhibition mostly above about 24%, no sharp cut-off; inactive = mostly below about 32%
Fh CTSL1 inh: counter-screen for PFM18AAP inhibitors: inhibitors of F. hepatica cathepsin L1. recombinant F. hepatica cathepsin L1, Z-Leu-Arg-MCA fluorescence. 300,000 compounds, 0.49% hits. inhibition, % at 5.96 µM;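 active = inhibition above the mean of all tested compounds plus 3 SD, set per screening campaign, cut at about 17% in these data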;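 also: 0% = plate median of test compound wells and 100% = 1 µM Z-Phe-Ala-diazomethylketone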
APOBEC3G inh: blocks human APOBEC3G single-stranded DNA deamination. Q9HC16. recombinant A3G, ssDNA deamination FAM/TAMRA fluorescence. inhibition, % at 20 µM. 330,000 compounds, 0.28% hits;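 active = inhibition of at least 40% at 20 µM, with no more than 30% in the related APOBEC3A deaminase screen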;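 also: plate controls were DMSO wells with A3G for no effect and wells lacking A3G enzyme for full effect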
Target sequence (Q9HC16 whole entry, looked up): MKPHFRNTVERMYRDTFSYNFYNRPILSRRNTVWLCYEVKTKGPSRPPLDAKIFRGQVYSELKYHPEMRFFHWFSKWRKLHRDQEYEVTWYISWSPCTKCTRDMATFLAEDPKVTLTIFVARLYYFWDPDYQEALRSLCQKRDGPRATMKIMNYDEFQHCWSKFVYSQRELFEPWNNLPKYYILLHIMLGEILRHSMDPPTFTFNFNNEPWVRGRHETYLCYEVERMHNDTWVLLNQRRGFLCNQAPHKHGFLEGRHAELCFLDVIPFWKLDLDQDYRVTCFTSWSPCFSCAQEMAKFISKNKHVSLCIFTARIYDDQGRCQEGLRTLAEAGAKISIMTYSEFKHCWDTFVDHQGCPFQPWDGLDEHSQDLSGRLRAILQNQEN
APOBEC3A inh: human APOBEC3A DNA deaminase inhibition. P31941. recombinant A3A, FAM/TAMRA ssDNA deamination fluorescence. inhibition, % at 20 µM. 330,000 compounds, 0.41% hits;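 active = at least 40% inhibition at 20 µM here, with at most 30% in a related deaminase screen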;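 also: plate controls were A3A with DMSO for no effect and wells lacking A3A enzyme for full effect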
Target sequence (P31941 whole entry, looked up): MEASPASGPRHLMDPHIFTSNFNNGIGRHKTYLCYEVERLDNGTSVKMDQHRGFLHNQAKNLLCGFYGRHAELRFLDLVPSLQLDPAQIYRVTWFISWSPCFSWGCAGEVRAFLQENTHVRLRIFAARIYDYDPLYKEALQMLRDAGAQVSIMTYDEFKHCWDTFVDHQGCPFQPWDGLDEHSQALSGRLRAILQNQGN
HGIII-sPLA2 inh: Blocks human group III sPLA2 activity | 370,000 compounds, 0.56% hits | AID 743126 | inhibition, % at 12.2 µM | Q9NZ20 | QFRET BODIPY PC-A2 liposome hydrolysis, fluorescence;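 active = inhibition above mean plus 3 SD of compounds lying within the high and low control bounds, cut at about 19% in these data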;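 also: 0% = median of test compound wells and 100% = no enzyme DMSO wells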
hGIII sPLA2 conf: human GIII-sPLA2 inhibition, confirmation | AID 743280 | 2,000 compounds, 34% hits | shares compounds with HGIII-sPLA2 inh | recombinant hGIII-sPLA2, BODIPY PC-A2 QFRET fluorescence | inhibition, % at 12.2 µM;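 active = mean inhibition across triplicates above the hit cutoff set in the earlier primary screen, cut at about 19% in these data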;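 also: 0% = enzyme with DMSO and 100% = DMSO wells lacking enzyme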
535nm interf: optically interferes with 535nm fluorescence in sPLA2 counter-screen. 2,000 compounds, 8.5% hits. BODIPY FL product fluorescence interference, QFRET. AID 743282. shares compounds with HGIII-sPLA2 inh. inhibition, % at 12.2 µM;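 active = average inhibition above the solvent-only control mean plus 3 SD, cut at about 6% in these data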;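 also: 0% = DMSO with substrate plus product and 100% = DMSO with substrate alone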
BODIPY interf DR: interferes with 535nm fluorescence in dose response counter-screen; shares compounds with HGIII-sPLA2 inh; BODIPY FL product fluorescence interference, cell-free; IC50, µM; 240 tested, under 10 active; AID 743455;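 active = IC50 at or below 10 µM; inactive = IC50 above 10 µM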
Numbers without * were called inactive; · = no result given. In the library only some 2% were active in any assay of this set; here they are far more common.

SMILES	NALP1 yeast inh	Fh CTSL1 inh	APOBEC3G inh	APOBEC3A inh	HGIII-sPLA2 inh	hGIII sPLA2 conf	535nm interf	others
C=CCN1C=C/C(=C\C=C(C#N)C#N)c2ccccc21	15	0	8	11	28*	48*	13*
CN(C)c1ccc(C=c2c3ccccc3n3c2cc(-c2ccccc2)[n+]3C)cc1	·	·	·	·	31*	56*	-26	BODIPY interf DR=>122
COc1ccc(S[C@]2(C(=O)N3CCN(C(C)=O)CC3)CC(=O)N(C(=O)c3ccccc3)[C@@H]2c2ccc(OC)cc2)cc1	·	·	·	·	-3	·	·
Cc1ccc(S(=O)(=O)/N=C2\C=C(NS(=O)(=O)c3ccccc3)C(=O)c3ccccc32)c(C)c1	·	·	·	·	-13	·	·
Cc1ccc(NS(=O)(=O)c2ccc(C)c(C(=O)N3CCOCC3)c2)cc1	-3	3	12	-1	4	·	·
COc1cc(S(=O)(=O)n2c(C)nc3ccccc32)ccc1F	17	5	-2	3	20*	6	-5
CC[n+]1c(/C=C/c2ccc(N(C)C)cc2)ccc2ccccc21	92*	-1	·	·	25*	43*	-14	BODIPY interf DR=>122
Cc1ccc(N2CN(Cc3ccco3)CNC2=S)c(C)c1	0	-2	-9	-5	25*	11	-9
O=C(NNc1nc(-c2ccccc2)cs1)c1ccc(F)cc1	-10	0	-1	3	36*	46*	11*
Cc1cnn(-c2ccccc2)c1NC(=O)COCc1ccccc1	·	·	·	·	-1	·	·
CCCCCCCCN1CCS(=O)(=O)N(Cc2ccc(C)cc2)C(C(=O)OC)C1 (centres undefined)	·	·	·	·	-3	·	·
CN(C)c1ccc(N=Cc2nc(-c3ccccc3)oc2OC(=O)c2cccc(Cl)c2)cc1	20	10	-8	-5	22*	8	-4
CCCCn1c(SCc2nc(N)nc(N3CCCCC3)n2)nc2c1c(=O)n(C)c(=O)n2C	38	1	-1	0	21*	4	-32
O=C(Nc1nc2ccccc2[nH]1)c1ccc(F)c(S(=O)(=O)N2CCOCC2)c1	7	-4	-11	-4	21*	9	-4
CN(C1=C(N2CCOCC2)C(=O)c2ccccc2C1=O)c1ccccc1	28	62*	-1	0	25*	44*	2	BODIPY interf DR=>122
COc1ccc(S(=O)(=O)N2CCC(C(=O)NCc3ccncc3)CC2)cc1Cl	12	-3	4	2	15	·	·
COc1ccc(NC(=O)N2CCCCC2c2cccnc2)cc1 (centres undefined)	24	4	-2	3	22*	4	-5
CCC(C)NC(=O)CN1C(=O)C2CCCCN2C(=O)c2ccccc21 (centres undefined)	·	·	·	·	0	·	·
CCNC(=O)c1sc(=S)n(CC)c1N	-7	9	-1	2	12	·	·
Cc1ccc(C(=O)NNC(=S)NC(=O)c2ccco2)cc1	-9	0	-2	-11	22*	32*	-7	BODIPY interf DR=>122
CN1CCN(CC(O)COc2ccc(OCC(O)CN3CCN(C)CC3)cc2)CC1 (centres undefined)	18	3	1	3	0	·	·
Cc1cccc(C)c1NC(=O)CSc1ncnc2nc[nH]c12	30	-2	-4	3	4	·	·
CCCCCN1CCCCC(NC(=O)c2ccc(F)c(F)c2)C1=O (centres undefined)	·	·	·	·	2	·	·
CN1C2=N[C@H](c3ccc(Br)cc3)CC(=O)N2/C(=C\c2ccccc2)[C@@H]1c1ccccc1	·	·	·	·	-17	·	·
CC(C)C1Cc2[nH]c(=S)[nH]c(=O)c2C(c2ccc(F)cc2)O1 (centres undefined)	·	·	·	·	4	·	·
SMILES	NALP1 yeast inh	Fh CTSL1 inh	APOBEC3G inh	APOBEC3A inh	HGIII-sPLA2 inh	hGIII sPLA2 conf	535nm interf	others
COc1ccc(OC(C)C(=O)N2CCN(c3ccccn3)CC2)cc1 (centres undefined)	8	-2	1	-1	7	·	·
Cc1nc2sc(C(=O)NC3CC3)c(N)c2c(C)c1Cl	·	·	·	·	0	·	·
COc1ccc(O)c(/C=N/NC(=S)Nc2cccc(S(=O)(=O)N(C)C)c2)c1	-3	2	·	·	24*	11	12*
S=c1[nH]nc(Cc2ccccc2)n1-c1ccc(Cl)cc1	-12	4	11	8	20*	21*	2
Nc1ccc2c(c1)C(=O)c1cc([N+](=O)[O-])ccc1-2	·	·	·	·	29*	8	4
O=[N+]([O-])c1ccccc1C=NNC(=S)NN=Cc1ccccc1[N+](=O)[O-]	·	·	·	·	24*	49*	7.3*
CCn1c(-c2ccco2)n[nH]c1=S	-3	1	29	-3	6	·	·
COc1ccc(/C=C2\C(=O)c3ccccc3OC2c2ccccc2)cc1 (centres undefined)	0	0	-4	1	-5	·	·
O=C(NNC(=S)NC(=O)c1ccccc1[N+](=O)[O-])c1ccccc1O	-10	1	1	-4	32*	14	-2
Cc1ccc(-n2c(SCC(=O)Nc3ccccc3-c3ccccc3)nnc2-c2ccccn2)cc1	·	·	·	·	-4	·	·
COc1ccc(C#Cc2ccc3c(c2)[C@H]2[C@H](CCN2S(=O)(=O)c2ccccc2F)[C@H](CO)N3C)cc1	·	·	·	·	12	·	·
O=C(Cc1ccc(Cl)c(Cl)c1)Nc1ccc(S(=O)(=O)Nc2ccon2)cc1	·	·	·	·	-36	·	·
COCCn1c(=NC(=O)c2ccc(S(=O)(=O)N3CCCc4ccccc43)cc2)sc2cc(S(C)(=O)=O)ccc21	28	0	1	1	20*	-8	-1
COc1ccc(NC(=O)c2ccc(NC(=O)C(C)C)cc2)c([N+](=O)[O-])c1	24	-6	-7	-7	20*	-4	-5
O=C(CSc1cccc[n+]1[O-])Nc1cc2c(cc1Cl)C(=O)c1ccccc1C2=O	55*	8	·	·	19*	-8	6.5*
CCCn1c(O)c(N=NC(=O)c2ccco2)c2ccccc21	32	0	-8	-5	21*	-1	-6
CSc1nnc(-c2cc(C)on2)n1-c1ccccc1	25	11	-1	1	20*	-3	-3
O=C1c2cccc(NCCCNCCO)c2C(=O)c2cccc(NCCCNCCO)c21	·	·	·	·	27*	25*	-30
CCN(CC)CCNC(=S)Nc1ccc(Cl)cc1	2	-1	-3	3	21*	13	-7
CC1CCCN(C(C(=O)NC2CCCCC2)c2cc3c(cc2[N+](=O)[O-])OCO3)C1 (centres undefined)	15	0	-8	-1	20*	2	-16
Clc1ccc(-c2csc(N3CCCCCC3)n2)cc1	-18	1	2	2	23*	27*	6.7*
CC1=NN(c2ccccc2)C(=O)C1(C)C	-11	-2	-2	-2	13	·	·
Cc1ccc(NC(=O)c2ccc(CS(=O)(=O)Cc3ccccc3C)o2)c(C)c1	·	·	·	·	7	·	·
COC(=O)CSc1nc(N)c2c3c(sc2n1)CCCC3	18	0	-8	-4	-1	·	·
Fc1ccc(NC2CCC23CCC(c2ccccc2)CC3)cc1C(F)(F)F (centres undefined)	·	·	·	·	2	·	·
